Source: PubChem BioAssay (NCATS)
Inconclusive results are not listed. Where a call stands in place of a potency, no number is given. The source made the active and inactive calls. Calls follow the shape of the dose curve; as a rule, active = well fitted cell-killing curve with a large enough effect; inconclusive = small, poorly fitted or top-dose-only effect; inactive = flat fitted curve, though single readings scatter.

assay: qHTS assay to identify small molecule inhibitors of chordoma cells - UCH-2 (AID 1259356); details: UCH-2 chordoma viability, CellTiter-Glo ATP luminescence, 48 h; series mostly up to 46.1 µM

| SMILES | Potency |
| --- | --- |
| C[C@@H]1CCC2[C@@H](C)[C@@H](O)O[C@@H]3O[C@@]4(C)CC[C@@H]1[C@@]23OO4 (stereo partly specified) | inactive |
| C=C[C@]1(C)C[C@@H](OC(=O)CSC(C)(C)CNC(=O)[C@H](N)C(C)C)[C@]2(C)[C@H](C)CC[C@]3(CCC(=O)[C@H]32)[C@@H](C)[C@@H]1O | inactive |
| CCCCCCCCCCCCCCCC(=O)OCC(COC(=O)CCCCCCCCCCCCCCC)OC(=O)CCCCCCCCCCCCCCC | inactive |
| Cc1ccccc1OCC(O)CNCCOc1ccc(C(N)=O)cc1 (stereo unspecified) | inactive |
| CC(C)(C)NC(=O)[C@@H]1C[C@@H]2CCCC[C@@H]2CN1C[C@@H](O)[C@H](Cc1ccccc1)NC(=O)[C@H](CC(N)=O)NC(=O)c1ccc2ccccc2n1 | inactive |
| CC(C)(C)C1(O)CCN2CC3c4ccccc4CCc4cccc(c43)C2C1 (stereo unspecified) | inactive |
| CC(NNC(=O)c1ccccc1)c1ccccc1 (stereo unspecified) | inactive |
| COCC(=O)Nc1cc(Sc2ccccc2)ccc1N=C(NC(=O)OC)NC(=O)OC | inactive |
| CCN(CC)CCOc1ccc(-c2nc3cc(Cl)ccc3s2)cc1 | inactive |
| C/C1=C2N=C(/C=C3N=C(/C(C)=C4\[N-][C@@](C)([C@@H]5N=C1[C@](C)(CCC(=O)NCC(C)OP(=O)(O)O[C@H]1[C@@H](O)[C@@H](n6cnc7cc(C)c(C)cc76)O[C@@H]1CO)[C@H]5CC(N)=O)[C@@](C)(CC(N)=O)[C@@H]4CCC(N)=O)[C@@](C)(CC(N)=O)[C@@H]\3CCC(N)=O)C(C)(C)[C@@H]/2CCC(N)=O.CC(=O)O.[Co] (stereo partly specified) | inactive |
| CO/N=C(\C(=O)N[C@@H]1C(=O)N2C(C(=O)O)=C(CSc3cnns3)CS[C@H]12)c1csc(N)n1 | inactive |
